Data from PubChem BioAssay AID602123 (The Scripps Research Institute Molecular Screening Center, 2011).
Where “and” joins values, the source holds several entries; their conditions need not be identical. Equal entries are not always repeated. The whole screen tested about 360,000 compounds, of which about 1,500 (0.42%) were called active. Rule as the data show it: active = inhibition above about 13% (passing the limit was not always enough); inactive = the rest. The list comes from a sample in which actives are over-represented; it also holds similar structures and randomly drawn compounds.

Molecular target: Lon protease (Escherichia coli (strain K12)) (UniProt P0A9M0)
Experiment: E. coli eLon protease inhibition – biochemical, fluorescence polarization, primary screen (AID 602123);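 also: 0% = enzyme with probe and DMSO and 100% = no enzyme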
Details: purified E. coli Lon protease, at 7.94 µM, stronger effect = higher value

Chain of Lon protease (Escherichia coli (strain K12)) (P0A9M0 whole entry, looked up): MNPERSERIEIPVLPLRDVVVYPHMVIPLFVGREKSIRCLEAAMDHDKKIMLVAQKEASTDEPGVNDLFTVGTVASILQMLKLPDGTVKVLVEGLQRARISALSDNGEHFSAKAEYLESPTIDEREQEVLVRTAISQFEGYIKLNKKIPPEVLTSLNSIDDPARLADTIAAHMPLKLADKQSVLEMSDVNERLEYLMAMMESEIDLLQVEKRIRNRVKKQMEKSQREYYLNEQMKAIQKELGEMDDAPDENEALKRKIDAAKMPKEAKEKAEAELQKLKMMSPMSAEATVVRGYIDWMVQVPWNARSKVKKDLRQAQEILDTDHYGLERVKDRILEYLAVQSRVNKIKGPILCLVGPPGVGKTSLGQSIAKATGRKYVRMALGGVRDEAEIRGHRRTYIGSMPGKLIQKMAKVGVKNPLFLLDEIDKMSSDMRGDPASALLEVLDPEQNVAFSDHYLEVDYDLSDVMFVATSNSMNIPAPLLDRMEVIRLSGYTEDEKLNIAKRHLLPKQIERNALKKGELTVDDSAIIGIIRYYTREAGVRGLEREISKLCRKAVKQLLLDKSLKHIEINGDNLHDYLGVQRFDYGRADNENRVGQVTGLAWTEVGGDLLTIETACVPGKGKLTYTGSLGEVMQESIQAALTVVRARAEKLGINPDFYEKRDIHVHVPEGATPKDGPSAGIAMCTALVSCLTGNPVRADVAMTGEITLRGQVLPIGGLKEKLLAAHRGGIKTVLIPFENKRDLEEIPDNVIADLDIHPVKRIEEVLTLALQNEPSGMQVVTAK

SMILES	inhibition
COc1ccc(-c2ocnc2C(=O)Nc2ccc3c(c2)CCC3)cc1	11.4% (inactive)
COc1cc(C(=O)NCc2ccc3c(c2)cc(C)n3C)cc(OC)c1OC	24.5% (active)
CCN1CC=C2C(C#N)=C(N)C(C#N)(C#N)[C@H](c3ccoc3)[C@H]2C1	120% (active)
COc1nc(N(C)C)nc(N2CC(=O)N(CCNS(=O)(=O)c3ccc(C)cc3)C2=N)n1	-0.47% (inactive)
Cc1cc2nc3c(=O)n(Cc4ccccc4)c(=O)[nH]c3nc2cc1N	182% (active)
O=C1NC[C@@H](CCCCN2CCN(CCc3ccc(O)cc3)C(=O)C2=O)N(CC2CCCCC2)C1=O	-2.96% (inactive)
COc1ccc(C(=O)NCc2nnc(SCCOc3ccccc3)n2C)cc1	19.3% (active)
COc1ccc(COC(=O)N/N=C(\C)CC(=O)Nc2ccc(Cl)cc2)cc1	9.08% (inactive)
O=C(COc1ccc(/C=N/NS(=O)(=O)c2ccccc2)cc1)NCCc1ccccc1	-5.95% (inactive)
Cc1ccc(Sc2ccncc2S(N)(=O)=O)cc1	-17.1% (inactive)
CCN(CC(=O)Nc1ccc2c(c1)OCO2)S(=O)(=O)c1ccccc1	7.87% (inactive)
CCOC(=O)NC(=O)C(=CNc1cccc(OC)c1)C(=O)NC(=O)OCC	-2.26% (inactive)
C[C@]12C=CC(=O)C=C1CC[C@@H]1[C@@H]2C(=O)C[C@@]2(C)[C@H]1CC[C@]2(O)C(=O)CO	-2.3% (inactive) and 1.49% (inactive)
COCCn1c(N)c(N(Cc2ccccc2)C(=O)C2CCCCC2)c(=O)[nH]c1=O	-5.01% (inactive)
O=C1c2ccccc2C(=O)c2c1cccc2N1CCN(CCO)CC1	17.6% (active)
COc1ccc(S(=O)(=O)N2CCCCC2c2cc(C(=O)NCc3ccc(F)cc3)no2)cc1 (configuration not stated)	-3.9% (inactive)
COc1cc(NC(=O)COC(=O)c2cnc(C)cn2)c(C)cc1[N+](=O)[O-]	-4.63% (inactive)
COc1ccc(CNCCCO)cc1OC	8.73% (inactive)
CCOC(=O)N1CCN(C(=O)c2cn(C)c3ccc(S(=O)(=O)N(CC)CC)cc3c2=O)CC1	1.34% (inactive)

SMILES	inhibition
Cc1ccc(S(=O)(=O)CCC(=O)OCC(=O)N(C)Cc2ccccc2)cc1	5.85% (inactive)
CSc1ncccc1C(=O)Nc1nc2ccc(F)cc2s1	7.17% (inactive)
C[C@@H]1CN([C@H](C)CO)C(=O)CCCn2nncc2CO[C@@H]1CN(C)C(=O)OCc1ccccc1	-12.2% (inactive)
CCc1ccc(CN2C(=O)c3ccccc3C2C(=O)NCC2CCCO2)cc1 (configuration not stated)	-0.17% (inactive)
CCCN1C2CCCC1CC(NC(=O)c1cccc(OC)c1)C2 (configuration not stated)	-6.23% (inactive)
Cc1ccc(-c2nc3c(C)cc(Br)cn3c2Cc2ccccc2)cc1	-0.26% (inactive)
O=C(NCc1ccco1)c1cnn2c(C(F)(F)F)cc(-c3ccco3)nc12	-0.62% (inactive)
C=CCc1cccc2cc(C(=O)Nc3ccc(NC(C)=O)cc3)c(=O)oc12	-3.06% (inactive)
CCOCCCNC(=O)C(NC(=O)c1ccccc1O)c1ccccc1 (configuration not stated)	10.1% (inactive)
NC(=O)c1ccc(NC(=O)COC(=O)c2c3c(nc4ccccc24)/C(=C\c2ccc4c(c2)OCO4)CCC3)cc1	183% (active)
O=S(=O)(NC1CCCCC1N1CCN(c2ccccc2F)CC1)c1ccccc1 (configuration not stated)	-9.13% (inactive)
Cc1ccc(OCC(=O)Nc2cccc3c2CCCC3)cc1C	-1.11% (inactive)
CC(C)CCN(C(=O)c1csnn1)C(C(=O)NC1CCCC1)c1ccccc1 (configuration not stated)	5.69% (inactive)
COc1ccc(-c2cc3nc(NCCOc4ccccc4)ccn3n2)cc1	5.17% (inactive)
CC(C(=O)NC1CCCC1)N1CCN(S(=O)(=O)c2ccccc2Cl)CC1 (configuration not stated)	17.4% (active)
Cc1ccc(S(=O)(=O)CCC(=O)OCC(=O)NCCc2ccc(S(N)(=O)=O)cc2)cc1	-12.1% (inactive)
Cc1ccc(C=O)c([B-](F)(F)F)c1	-1.79% (inactive)
CN1/C(=c2/s/c(=C3/C(=O)N(c4ccccc4)NC3=Nc3ccccc3)n(C)c2=O)C(C)(C)c2ccccc21	-167% (inactive)
COc1ccc(S(=O)(=O)N2CCOCC2)cc1NC(=O)COc1ccccc1	-17.8% (inactive)

SMILES	inhibition
Cc1ccc(S(=O)(=O)N2CCC(C(=O)NCCC3=CCCCC3)CC2)cc1C	2.33% (inactive)
CC1CC(C)CN(C(=O)COC(=O)c2ccc3ncsc3c2)C1 (configuration not stated)	0.01% (inactive)
CC(C)C(=O)Nc1nnc(Sc2ccc(N(C)C)cc2)s1	-6.47% (inactive)
COc1ccc(C2CC(c3cccs3)Nc3nnnn32)cc1 (configuration not stated)	-1.58% (inactive)
CC(C)(O)C1=C[N+](=O)CC=C1	-1.32% (inactive)
CC1=C(C(=O)Nc2cccc(C(=O)NCC(C)c3ccccc3)c2)SCCO1 (configuration not stated)	18.4% (inactive)
COc1c(C(C)C)oc2cc3oc(=O)ccc3cc12	0.79% (inactive)
CCN1C(=O)[C@H]2[C@@H](c3ccc(-c4ccc(F)cc4)cc3)N[C@@](Cc3ccccc3)(C(=O)OC)[C@H]2C1=O	-0.32% (inactive)
CSc1ccccc1NC(=O)Cc1ccc(Br)cc1	3.49% (inactive)
COc1cc(CNCc2ccc3c(c2)OCO3)c([N+](=O)[O-])cc1OC	-8.35% (inactive)
CCn1cc(C(=O)NCCCN2CCCCCC2)c(=O)c2cc(S(=O)(=O)N3CCc4ccccc4C3)ccc21	1.65% (inactive)
Cc1cccn2c(=O)c3cc(C#N)c(=NC(=O)c4cccnc4)n(CC4CCCO4)c3nc12 (configuration not stated)	21.1% (active)
C/C(=N\NC(=O)NC1CCCCC1)c1ccc(OC(F)F)cc1OC(F)F	-5.36% (inactive)
Cc1cc(NC(=O)C(C)N2C(=O)c3ccccc3S2(=O)=O)no1 (configuration not stated)	-0.19% (inactive)
NC(Cc1ccccc1)c1csc(Nc2cc(Oc3ccccc3)ncn2)n1 (configuration not stated)	-2.31% (inactive)
CCC(=O)c1ccc(OCC(=O)N(CC)CC2COc3ccccc3O2)cc1 (configuration not stated)	5.37% (inactive)
Cc1cccc(N2CCC(NCc3c(C(=O)N4CCCCC4)nc4c(C)cccn34)CC2)c1	29% (active)
O=C(/C=C/c1cccc(C(F)(F)F)c1)N1CCN(c2ccccn2)CC1	8.73% (inactive)
COc1cc(Cl)c(C)cc1NC(=O)CSc1nnc(-c2ccco2)n1CC(C)C	-5.33% (inactive)
